The source of these data is PubChem BioAssay.

Molecules are shown by their SMILES. Active and inactive are the calls of the source. Unless noted, how the calls were made is not given here.

Test [1] is described as follows: compound effects on lung adenocarcinoma cell viability – A549, calcein-AM fluorescence, 48 h, basal, profiling panel (AID 1162). Further: test concentration not given here. To be noted: higher = more signal.
Test [2] can be described thus: compound effects on differentiated 3T3-L1 adipocyte viability – cell-based, 3T3-L1 adipocytes, calcein-AM fluorescence, 48 h, basal, profiling panel (AID 1163). Further: test concentration not given here. To be noted: 3T3-L1 adipocytes viability, higher = more signal.
A short description of test [3]: compound effects on hepatocellular carcinoma cell viability – HepG2, calcein-AM fluorescence, 48 h, basal, profiling panel (AID 1164). Further: test concentration not given here. To be noted: higher = more signal.
Test [4] can be described thus: compound effects on multiple myeloma cell viability – MM1S, calcein-AM fluorescence, 48 h, basal, profiling panel (AID 1165).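 Further: viability of MM1S multiple myeloma cells under basal unstimulated conditions; test concentration not given here.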 To be noted: higher = more signal.
Test [5] can be described thus: calcein-AM signal in unstimulated myeloma cells – cell-based, calcein-AM fluorescence, 48 h, PK04 Diversity Set, profiling panel (AID 1166).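 Further: cells grown under basal conditions without added stimulus; test concentration not given here.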 To be noted: RPMI8226 myeloma viability, higher = more signal.
Test [6] in a line: JC-1 mitochondrial signal, unstimulated HepG2 cells – cell-based, JC-1 fluorescence, 24 h, 100 nL compound, profiling panel (AID 1167). Further: test concentration not given here. The settings on record: HepG2 mitochondrial potential, higher = more signal.
Test [7] can be described thus: JC-1 mitochondrial signal, unstimulated adipocytes – cell-based, JC-1 fluorescence, 3T3-L1 adipocytes, 24 h, 100 nL compound, profiling panel (AID 1168). Further: test concentration not given here. The settings on record: JC-1 mitochondrial fluorescence, higher = more signal, called active from +8 up or from −8 down.
A short description of test [8]: JC-1 mitochondrial signal, unstimulated myeloma cells – cell-based, JC-1 fluorescence, RPMI8226, 24 h, 100 nL compound, profiling panel (AID 1169). Further: test concentration not given here. The settings on record: JC-1 mitochondrial potential fluorescence, higher = more signal.
Test [9] in a line: JC-1 mitochondrial signal, unstimulated MM1S myeloma – cell-based, JC-1 fluorescence, 24 h, 100 nL compound, profiling panel (AID 1170). Further: test concentration not given here. To be noted: MM1S mitochondrial potential, higher = more signal.
Test [10] can be described thus: resazurin metabolic signal in A549 cells – cell-based, resazurin fluorescence, 24 h, PK04 Diversity Set, profiling panel (AID 1171). Further: test concentration not given here. The settings on record: A549 viability, higher = more signal, called active from +8 up or from −8 down. In general terms: The colour change of resazurin is a common sign of viable cells or microbes.
Test [11] in a line: resazurin metabolic signal in HepG2 cells – cell-based, resazurin fluorescence, 24 h, PK04 Diversity Set, profiling panel (AID 1172). Further: test concentration not given here. To be noted: HepG2 viability, higher = more signal.
Test [12] in a line: budding yeast growth changes without added modifier – OD600, strain BY4716, 24 h, basal condition, primary screen (AID 1173). To be noted: S. cerevisiae BY4716 growth, OD600, 24 h; higher = more signal, called active from +8 up or from −8 down.
The nature of test [13]: viability profiling in MM1S myeloma cells – cell-based, resazurin fluorescence, basal, 24 h, PK04 Diversity Set, profiling panel (AID 1174). Further: test concentration not given here. The settings on record: higher = more signal, called active from +8 up or from −8 down.
The target of test [14] is Dihydroorotate dehydrogenase (quinone), mitochondrial (Plasmodium falciparum (isolate 3D7)) (UniProt Q08210). The experiment in a line: inhibition of P. falciparum DHODH – biochemical, C-terminal His tag, absorbance 600 nm, primary screen (AID 1175).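 Further: recombinant parasite enzyme with a five histidine tag at its C terminus; test concentration not given here.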 The settings on record: PfDHODH enzyme, DCIP absorbance 600 nm; higher = more signal, called active from +8 up or from −8 down.

Test [15] in a line: inhibition of PAO1 biofilm formation – strain PAO1, LB-PBS medium, absorbance 600 nm, primary screen (AID 1176). Further: test concentration not given here. The settings on record: P. aeruginosa PAO1 growth/biofilm, A600, 12 h; higher = more signal.
Test [16] is described as follows: growth modulation of vineyard yeast isolate – strain RM11-1a, OD600, basal, 24 h, primary screen (AID 1177).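 Further: cultures grown under basal conditions with no added stressor; test concentration not given here.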 To be noted: S. cerevisiae RM11-1a growth, OD600, 24 h; higher = more signal, called active from +8 up or from −8 down.
A short description of test [17]: growth of efflux-deficient E. coli DRC39 – strain DRC39, OD650, 24 h, E. coli filamentation inducers, primary screen (AID 1178).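 Further: growth measured as culture turbidity by optical density at 650 nm; test concentration not given here.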 To be noted: E. coli DRC39 acrAB, higher = more signal, called active from +8 up or from −8 down.
Test [18] is described as follows: growth of efflux-deficient E. coli DRC39 – strain DRC39, OD650, 48 h, E. coli filamentation inducers, primary screen (AID 1179).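 Further: screen aims at cell division blockers that make cells filament.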 The settings on record: E. coli DRC39 delta-acrAB growth, higher = more signal, called active from +8 up or from −8 down.
Test [19] can be described thus: viability profiling in RPMI8226 myeloma cells – cell-based, resazurin fluorescence, basal, 24 h, PK04 Diversity Set, profiling panel (AID 1180).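 Further: RPMI8826 multiple myeloma cell line at 5000 cells per well; test concentration not given here.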 To be noted: higher = more signal.
The target of test [20] is E3 ubiquitin-protein ligase XIAP (Homo sapiens) (UniProt P98170). Briefly: small molecules binding XIAP protein – biophysical, small-molecule microarray, fluorescence 635 nm, primary screen (AID 1181).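 Further: score merges 667 nm emission and signal to noise over triplicate slides.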 To be noted: higher = more signal.
E3 ubiquitin-protein ligase XIAP (Homo sapiens), sequence (P98170 whole entry, looked up): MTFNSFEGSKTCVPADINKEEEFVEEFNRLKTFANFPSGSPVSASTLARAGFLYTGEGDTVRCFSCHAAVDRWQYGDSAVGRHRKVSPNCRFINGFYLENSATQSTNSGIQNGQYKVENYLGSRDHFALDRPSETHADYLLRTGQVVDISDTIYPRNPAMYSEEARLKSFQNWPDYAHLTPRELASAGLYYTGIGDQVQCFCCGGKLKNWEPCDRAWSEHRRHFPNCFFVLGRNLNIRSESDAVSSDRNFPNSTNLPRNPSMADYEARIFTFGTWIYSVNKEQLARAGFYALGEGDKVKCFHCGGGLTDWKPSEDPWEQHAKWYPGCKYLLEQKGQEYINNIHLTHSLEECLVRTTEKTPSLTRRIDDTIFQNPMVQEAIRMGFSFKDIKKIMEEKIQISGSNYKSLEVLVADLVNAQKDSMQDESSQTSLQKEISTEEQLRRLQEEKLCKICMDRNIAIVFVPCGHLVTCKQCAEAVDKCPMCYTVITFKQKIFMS

Dihydroorotate dehydrogenase (quinone), mitochondrial (Plasmodium falciparum (isolate 3D7)), sequence (Q08210 whole entry, looked up): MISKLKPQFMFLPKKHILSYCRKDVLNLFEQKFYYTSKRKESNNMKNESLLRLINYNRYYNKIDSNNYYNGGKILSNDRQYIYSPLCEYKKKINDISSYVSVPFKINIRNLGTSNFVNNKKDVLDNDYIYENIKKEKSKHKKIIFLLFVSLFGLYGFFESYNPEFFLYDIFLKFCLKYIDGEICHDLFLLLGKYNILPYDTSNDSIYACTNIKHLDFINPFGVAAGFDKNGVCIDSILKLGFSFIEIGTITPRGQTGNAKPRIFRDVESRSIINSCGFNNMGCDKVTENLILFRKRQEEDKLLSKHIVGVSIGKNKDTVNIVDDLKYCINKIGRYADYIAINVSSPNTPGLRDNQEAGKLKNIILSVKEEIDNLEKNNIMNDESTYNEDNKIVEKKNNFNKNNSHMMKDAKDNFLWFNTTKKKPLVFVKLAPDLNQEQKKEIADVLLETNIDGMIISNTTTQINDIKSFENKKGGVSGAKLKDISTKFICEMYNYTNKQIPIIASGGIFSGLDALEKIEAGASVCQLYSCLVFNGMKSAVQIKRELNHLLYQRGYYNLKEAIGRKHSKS

`COCCOC(=O)N1C(=O)[C@@]2(c3cc(C#CCNC(N)=O)ccc31)[C@H](C(=O)Nc1nc3ccccc3s1)[C@H]1C(=O)O[C@H](c3ccccc3)[C@H](c3ccccc3)N1[C@@H]2c1ccc(O)cc1`: the z-score was -0.277 in test [1]; -0.133 in [2]; -0.287 in test [3]; -1.19 in test [4]; 0.258 in test [5]; -3.96 in test [6]. In addition, the z-score in test [7] is -2.98 (inactive); in test [8], -0.776; in test [9] it was -1.14; in test [10], 0.14 (inactive); in test [11], 0.0612; in test [12] it was 1.1 (inactive). The z-score in test [13] was -0.355 (inactive); in test [15] it was 0.558 (inactive); in [16], 1.37 (inactive); in test [17] it was 0.0967 (inactive); in [18], -0.211 (inactive); in test [19], -1.37. For the same compound, the results for the composite z-score in test [14] and in test [20] were 0.582 (inactive) and 0.273, respectively.
Take `C=C(CCCC)C(=O)CC[C@H](OC(=O)c1ccccc1-c1ccccc1C(=O)O)c1cccc(OCCO)c1`: the z-score in [1] was -0.186; in test [2], 0.415; in [3], -0.73; in test [4] it was -3.37; in [5], -2.88; in test [6], -0.789. In addition, the z-score in test [7] is 0.379 (inactive); in test [8], -0.451; in [9], -0.507; in test [10] it was -0.611 (inactive); in test [11] it was -1.01; in test [12], -1.21 (inactive). The z-score in test [13] was -0.821 (inactive); in test [15] it was 1.09 (inactive); in test [16], 0.0742 (inactive); in test [17], -0.778 (inactive); in [18], -0.689 (inactive); in test [19], -0.432. Besides, the composite z-score in test [14] is -0.347 (inactive); in [20], -0.138.
Consider `Cc1ccc(N2C(=O)c3ccccc3[C@@H](C(=O)NCCN3CCOCC3)[C@@H]2c2ccc(CO)cc2)nc1`, for which the z-score was -0.619 in test [1]; 0.112 in [2]; -0.45 in [3]; 0.128 in test [4]; 0.0765 in [5]; -0.274 in test [6]. The z-score in test [7] was 0.111 (inactive); in [8], -0.171; in test [9] it was 0.235; in test [10], 0.444 (inactive); in test [11], 0.925; in test [12], 0.473 (inactive). Also, the z-score is 0.544 (inactive) in test [13]; -0.618 (inactive) in test [15]; 0.537 (inactive) in [16]; 0.193 (inactive) in test [17]; 0.663 (inactive) in [18]; 0.547 in [19]. Further, the composite z-score in [14] is 0.434 (inactive); in test [20], 0.0095.
Turning to `CO[C@H]1O[C@H](CO)[C@@H](OC(=O)Nc2ccccc2)[C@@H]2OC(=O)[C@@H](Cc3ccccc3)C/C=C/C[C@H](Cc3ccccc3)C(=O)O[C@@H]12`, the z-score in test [1] was -0.255; in test [2] it was -0.0852; in test [3], 0.297; in [4], 0.36; in [5], 0.335; in test [6], -0.502. Also, the z-score in test [7] is 2.28 (inactive); in [8], -0.532; in [9] it was -1.65; in test [10], -0.869 (inactive); in test [11], -0.472; in test [12] it was 0.153 (inactive). The z-score in [13] is -2.22 (inactive); in test [15] it was 0.0126 (inactive); in [16] it was 1.04 (inactive); in test [17], -0.409 (inactive); in test [18] it was 0.582 (inactive); in test [19], -0.381. Further, the results for the composite z-score in [14] and in test [20] were -1.38 (inactive) and 0.381, respectively.
Turning to `C=CCN1C(=O)[C@@]2(O[C@@H](CCO)[C@H]([Si](C)(C)c3ccc(OC)cc3)[C@H]2C)c2cc(N3CCCCC3=O)ccc21`, the z-score in test [1] was -0.816; in test [2] it was 0.146; in test [3] it was -4.51; in test [4] it was -2.69; in test [5] it was -4.05; in test [6], -1.44. Also, the z-score in test [7] is -0.0545 (inactive); in [8], -1.01; in [9], -1.75; in [10] it was -2.04 (inactive); in test [11], -2.74; in [12], 0.208 (inactive). Moreover, the z-score in test [13] is -4.57 (inactive); in test [15], 0.568 (inactive); in test [16] it was 2.45 (inactive); in test [17], 1.16 (inactive); in [18], 0.777 (inactive); in test [19], -5.44. The results for the composite z-score in test [14] and in test [20] were -1.11 (inactive) and 0.271, respectively.
In the case of `CN(C)CCCCCCNC(=O)[C@@H]1C[C@@H]2C(=O)N[C@@H](CCCC[N+](C)(C)C)C(=O)N2[C@@H]1c1cccc(OCCO)c1`, the z-score in test [1] is -0.188; in test [2], -0.015; in [3], 0.413; in test [4] it was 0.232; in test [5], 0.799; in [6], 1.37. For the same compound, the z-score in test [7] was -0.225 (inactive); in test [8], -0.567; in test [9], 0.0992; in [10], -0.646 (inactive); in test [11], 0.473; in test [12] it was -0.834 (inactive). Further, the z-score is 0.349 (inactive) in [13]; 0.0472 (inactive) in test [15]; -1.75 (inactive) in test [16]; 1.03 (inactive) in test [17]; 1.62 (inactive) in test [18]; -0.0472 in test [19]. The composite z-score in test [14] was -2.9 (inactive); in test [20], 0.141.
As for `C=C(CCCC)C(=O)CC[C@@H](OC(C)=O)c1ccc(OCCO)cc1`, the z-score is -0.0836 in test [1]; 0.997 in test [2]; -0.439 in test [3]; -1.97 in [4]; -1.92 in test [5]; -0.338 in test [6]. The z-score in [7] was -0.362 (inactive); in test [8] it was -0.793; in test [9] it was -0.36; in [10], 0.325 (inactive); in test [11] it was -0.603; in test [12] it was -2 (inactive). For the same compound, the z-score in [13] was -0.953 (inactive); in [15] it was 1.07 (inactive); in test [16], 0.662 (inactive); in test [17], 0.227 (inactive); in test [18], 0.189 (inactive); in test [19] it was -0.894. For the same compound, the composite z-score in [14] was -1.78 (inactive); in [20], -0.074.
As for `C=C(COC)/C(=C/C[C@@H](OC(=O)c1ccncc1)c1ccccc1OCCO)c1cnc2ccccc2c1`, the z-score in test [1] was 0.746; in test [2], 0.317; in test [3] it was -0.316; in [4] it was -3.18; in test [5] it was -0.986; in test [6], 2.78. The z-score was -1.16 (inactive) in [7]; -0.527 in test [8]; 1.61 in [9]; 0.268 (inactive) in test [10]; -0.567 in test [11]; -0.0618 (inactive) in [12]. Also, the z-score in test [13] is 0.028 (inactive); in test [15], -0.66 (inactive); in [16], 0.0519 (inactive); in test [17], 0.825 (inactive); in test [18], 0.359 (inactive); in test [19], 0.0353. The composite z-score in test [14] was -3.66 (inactive); in [20], 0.166.
